Screening data (PubChem BioAssay)
Anthrax LF prot: anthrax lethal factor protease inhibition; actives 0.12% (n = 360,000); multiplex microsphere protease cleavage assay, LF; AID 588501; inhibition, % at 10 µM; P15917
MazF activator: increases E. coli MazEF RNase cleavage of RNA; AID 504720; actives 0.32% (n = 350,000); FAM/BHQ RNA-DNA oligo cleavage fluorescence, 5 h; activation, % at 20 µM; P0AE70; in the data active = activation above about 50%
Target sequence (P0AE70 whole entry, looked up): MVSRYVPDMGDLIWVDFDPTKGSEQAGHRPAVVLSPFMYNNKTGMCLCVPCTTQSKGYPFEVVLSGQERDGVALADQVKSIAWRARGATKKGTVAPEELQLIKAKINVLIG
Bead autofluor: flagged as autofluorescent in microsphere protease counterscreen; AID 624483; compound autofluorescence counterscreen, microsphere flow cytometry; active compounds read high; fluorescence intensity (test concentration not listed); actives 3.1% (n = 360,000); in the data active = fluorescence intensity above about 16000; inconclusive = no clear call, values can overlap the other calls
BoNT-F LC inh: blocks Botulinum neurotoxin F light chain protease; actives 0.22% (n = 360,000); inhibition, % at 10 µM; Multiplex microsphere protease cleavage assay, flow cytometry; in the data active = inhibition above about 35%, passing the limit was not always enough; inconclusive = no clear call, values can overlap the other calls
BoNT A protease: blocks Botulinum neurotoxin A light chain protease. multiplex microsphere protease substrate cleavage, flow cytometry. inhibition, % at 10 µM. actives 0.17% (n = 360,000). AID 588499
Of the large screens only hits and unclear results are named; the others gave an inactive call. In the library only some 3.6% were active in any assay of this set; here they are far more common. Cut-off read from the data, not from the text of the source, unless noted: active = inhibition above about 30%; inconclusive = no clear call, values can overlap the other calls; inactive = below that.

COc1ccc(CN(C)C[C@H]2OCc3cnnn3CCCC(=O)N([C@H](C)CO)C[C@@H]2C)cc1	none
COc1ccc(CNC(=O)C2CC(c3ccc(F)cc3)=NO2)cc1 (stereo not given)	Bead autofluor 22739
Cn1c(SCC(=O)N2CCN(c3ccccc3)CC2)nnc1-c1ccncc1	none
CC1=CCC2C(=O)N(c3ccc4ccccc4n3)C(=O)C2C1 (stereo not given)	none
O=C(NC1CC1)C1CCN(c2ccc(S(=O)(=O)N3CCOCC3)cc2Cl)CC1	Bead autofluor 22681
Cc1ccc(CN2CCC2(C)C(=O)NC(C)C)cc1 (stereo not given)	none (no result: MazF activator)
O=C(Nc1ncccc1O)c1ccc(Cl)c(S(=O)(=O)N2CCCC2)c1	none
O=c1[nH]c(O)c(C=NC2CCCCC2)c(=O)[nH]1	Anthrax LF prot 37, BoNT-F LC inh inconclusive
O=C(Nc1cccc(Cl)c1)N1CCSc2cc(Cl)ccc21	Bead autofluor 19711
COc1ccccc1C(=O)NC(=O)CSc1nc(C)cs1	none
CC(=O)Nc1ccc(Oc2cnc3ccccc3n2)cc1	Bead autofluor 24151
CC1=C(C(=O)Nc2ccccc2)C(c2cccc([N+](=O)[O-])c2)Nc2nc3ccccc3n21 (stereo not given)	Bead autofluor 23880
O=S(=O)(c1ccccc1)c1cnn(-c2ccccc2)c1-c1ccc(Cl)cc1	Bead autofluor 22953, BoNT A protease inconclusive
COC(=O)c1c2c(nc3ccccc13)CCC2	Bead autofluor inconclusive
COc1ccc(OC)c(CN2C(=O)c3ccccc3C2c2nnnn2C2CCCC2)c1 (stereo not given)	none (no result: MazF activator)
CCN(CC)c1ccc(Nc2nc(N3CCOCC3)c3ccccc3n2)cc1	Bead autofluor 20077
N#C/C(=C\c1cc(Cl)cc(Cl)c1O)C(=O)NC1CCCCC1	Bead autofluor 16628, BoNT A protease inconclusive
COc1ccc2nc(SCC(=O)N3CC(=O)Nc4ccccc43)c(C#N)cc2c1	MazF activator 58.0
COc1ccc(Cn2c(=S)[nH]c3cc(OC)c(OC)cc3c2=O)cc1	none
Nc1[nH]c(C(=O)c2ccccc2)c(-c2ccncc2)c1C(=O)NCCc1c[nH]c2ccccc12	none (no result: MazF activator)
Cc1ccc2nc(N3CCN(S(=O)(=O)c4ccc(C)c(Cl)c4)CC3)c(C#N)cc2c1	Bead autofluor 21608, BoNT A protease inconclusive
Cn1nc(C(=O)NC2CCCCCC2)ccc1=O	Bead autofluor 22596, BoNT A protease inconclusive
C(=C\c1ccccc1)/C=N/N1CCN(c2ccccn2)CC1	none
CC(C)Cc1ccc(-c2cc3nc(NCCOc4ccccc4)ccn3n2)cc1	none (no result: MazF activator)
COc1ccc(OCCC(=O)Nc2ccc(S(N)(=O)=O)cc2)cc1	none
Cc1cccc2sc(NNC(=O)c3cc(-c4cccs4)nc4ccccc34)nc12	none
Cc1ccc(C(=O)Nc2ccc(S(=O)(=O)NCc3ccco3)cc2)cc1	Bead autofluor 21876
CCc1ccc(Cn2ncc3c(C(=O)O)cc(C)nc32)cc1	none
CCOC(=O)CNc1nc(C(C)(C)C)nc2c1nnn2Cc1ccccc1Cl	Bead autofluor 23473
O=C(Nc1ccnc(-c2cccnc2)n1)c1ccccc1Cl	none
CCOc1ccccc1NC(=O)C1CC2CCCC(C1)C2=O (stereo not given)	Bead autofluor 23703
COc1cc(OC)c(OC)cc1CCC(C)NCCC(c1ccccc1)c1ccccc1 (stereo not given)	none
CC(C)CN(Cc1cc2ccccc2[nH]c1=O)C(=O)c1cccnc1	Bead autofluor 22057, BoNT A protease inconclusive
COc1ccc(-c2cc3nc4n(c(=O)c3s2)CCC4)cc1	Bead autofluor 23433, BoNT A protease inconclusive
COc1ccc(Oc2cnc3ccccc3n2)cc1	none
C=CCn1c(O)c(C(CC)=Nc2ccccc2NC(=O)CC)c(=O)[nH]c1=O	Bead autofluor 20357, BoNT A protease inconclusive
Cc1ccc2cc(C(c3nnnn3C3CCCC3)N3CCN(c4ccc(F)cc4)CC3)c(=O)[nH]c2c1 (stereo not given)	Bead autofluor 22513
COc1ccc(CC(=O)NCCN2CCOCC2)cc1	none
COc1cc(C2C(C#N)=C(N)OC3=C2C(=O)CCC3)c([N+](=O)[O-])cc1OC (stereo not given)	MazF activator 110
CC(=O)N1CCN(Cc2nc3cc(NC(=O)c4ccccc4Cl)ccc3n2C)CC1	none
Cc1ccc(OCC(=O)O/N=C(\N)Cc2ccc([N+](=O)[O-])cc2)cc1C	BoNT-F LC inh inconclusive
Cc1oc(-c2cccc(Cl)c2)nc1CN1CCC(C(=O)NCCCN2CC(C)CC(C)C2)CC1 (stereo not given)	none
CCOC(=O)CNC(=O)Cn1cnc2c(oc3ccccc32)c1=O	none
COc1cc(OC)c(C2=NOC(C(=O)NCCc3ccccc3)C2)cc1Cl (stereo not given)	Bead autofluor 23621
CC1CN(CCOc2ccc(F)cc2)CC(C)O1 (stereo not given)	BoNT-F LC inh 36
C[C@H]1CN([C@@H](C)CO)C(=O)CCCn2cc(nn2)CO[C@@H]1CN(C)C(=O)Nc1ccc2c(c1)OCO2	none
CN1CCN(c2ccc(C(=O)c3ccc(Br)cc3)cc2[N+](=O)[O-])CC1	none
O=C(c1ccc(-c2ccccc2)cc1)c1ccccc1C(=O)N1CCOCC1	Bead autofluor 22303
CCOC(=O)c1sc(NC(=O)CCN2C(=O)c3ccccc3C2=O)c(C(=O)OCC)c1C	none
Fc1ccccc1OCCCN1CCOCC1	Bead autofluor 17023
O=S1(=O)N=C(Nc2nncs2)c2ccccc21	Bead autofluor 22257, BoNT A protease inconclusive
CCCS(=O)(=O)N1CCN(c2ccccn2)CC1	none
Cc1cc(C)c(C)c(S(=O)(=O)N2CCC(C(=O)N(C)Cc3nc4ccccc4c(=O)[nH]3)CC2)c1C	Bead autofluor inconclusive
COc1ccc2cc(CN(Cc3cccs3)Cc3nnnn3Cc3ccccc3)c(=O)[nH]c2c1	Bead autofluor 24337
Cc1cc(=O)n(-c2ccc3ccccc3n2)[nH]1	Bead autofluor 17043
Cn1cccc1-c1nc2ccc(NC(=O)c3ccccc3)cc2[nH]1	none
O=[N+]([O-])c1cc2cccnc2c2ncccc12	none (no result: Anthrax LF prot, Bead autofluor, BoNT-F LC inh, BoNT A protease)
CCCCn1nnnc1NCc1cccs1	Bead autofluor 19115
O=C(NC1CC1)c1cccc(Nc2ccc(-c3ccc4c(c3)OCCO4)nn2)c1	Bead autofluor 21941
O=c1[nH]c(N/N=C\c2ccc(F)cc2)nc2ccccc12	MazF activator 56
CN(C)S(=O)(=O)c1ccc2nc(NC(=O)c3cccs3)sc2c1	Bead autofluor 21214
Cc1cc(N2CCOCC2)nc2ccc(NC(=O)CCC(=O)N3CCC(C)CC3)cc12	Bead autofluor 19171
CC(C)OC(=O)c1nnn(-c2nonc2N)c1CN1CCc2ccccc2C1	none
O=C(Oc1ccc(Br)cc1)c1n[nH]c(=O)c2ccccc12	none
CCOC(=O)C1(CC)Oc2ccccc2C(c2ccc(OC)cc2)=C1C(=O)OC (stereo not given)	none
C=CCOc1ccc2nc(NC(=O)OC)[nH]c2c1	Bead autofluor 23127
Cc1cc2cc(C#N)c(SCC(=O)Nc3nonc3C)nc2cc1C	MazF activator 62.6
